# Only a sample is shown.
# aSyn UTR act = Activators working through SNCA 5'UTR binding (MLPCN) | activity score, % (tested at 7.5 µM), hits read low | AID 1814 | hit rate 7.1% among 300,000 | alpha-synuclein 5'UTR reporter, activators screen; in the data active = activity score below about -60%
# Numbers stand for hits; . = inactive.
SMILES,aSyn UTR act
O=C(Nc1ccc2c(c1)OCO2)c1cc(C2CC2)on1,-148.2
O=C(CSc1nc2ccccc2s1)N/N=C/c1ccccc1C(=O)O,-90
Brc1c(-c2ccccc2)nc2n1Cc1ccccc1-2,-145.8
C/C(=N\Nc1ccccc1[N+](=O)[O-])c1ccccc1O,-221
CSc1ccccc1-c1nnc(-c2ccc(C)cc2)o1,-106
O=C(/C=C/c1cccs1)Nc1ccc(N2CCOCC2)c(S(=O)(=O)Nc2ccccc2Cl)c1,-138.7
CCOC(=O)CNc1c(-c2ccc(O)cc2)nc2ccc(Cl)cn12,-68.5
CCOC(=O)c1ccc(Nc2nnc(C)c3ccccc23)cc1,-104
Cc1ccc(-c2nc3ccccc3n3nnnc23)cc1,-249.5
Cn1cc(-c2nnc(-c3ccccc3)o2)c2ccccc21,-64
COc1ccc(CNC(=O)Cn2ncn3cccc3c2=O)cc1,-78
O=C(/C=C/Nc1ccc(Br)cc1F)c1ccccc1,.
Cn1c(-c2ccc3ccccc3n2)nc2cnccc21,-74
Nc1ccc(-n2cnc3cc([N+](=O)[O-])ccc32)cc1,-66
Cc1ccn2c(NCc3ccccc3)c(-c3cccs3)nc2c1,-100
COc1cccc(-c2cc3nc(-c4ccccc4)cc(=O)n3[nH]2)c1,-167
CCOC(=O)c1ccc(NC(=O)c2nn(CC)cc2Br)cc1,-94
COc1cc(CN2CCCCC2)ccc1OCc1ccccc1,-65.5
O=C(CNS(=O)(=O)c1cccs1)Nc1ccc2c(c1)OCCO2,-91
COc1ccc(NC(=O)c2cc3ccccc3cc2OC)cc1,-168
OCCN(/C=N/c1nc(-c2ccc(Br)cc2)cs1)CCO,-93
CC(C)c1ccc(NC(=O)[C@@H]2CCC(=O)N2C2OC(=O)c3ccccc32)cc1 (stereo not given in full),-79
Cc1ccc2[nH]c3c(c2c1)CCc1cn[nH]c1-3,-62
Cc1ccc(NC2Nc3cc(C)nn3S2)c(C)c1 (stereo not given),-138
COc1ccc2cc(-c3[nH]ncc3CN3CCCCO3)ccc2c1,-106
SMILES,aSyn UTR act
CCc1ccc(C(=O)CN2CCSC2=N)cc1,-109
CCOc1ccc(CN(C(=O)c2cc3ccccc3oc2=O)C2CCS(=O)(=O)C2)cc1 (stereo not given),-78
O=C(Nc1ccc2c(c1)oc1ccccc12)c1ccncc1,-207
CC(C)(C)c1ccc(C(=O)NCc2ccc(Cl)cc2)cc1,-75
O=C(c1cc(-c2ccc(Cl)c(Cl)c2)on1)N1CCOCC1,-151.5
COc1ccc(NC(=O)NC2CCCCCCC2)cc1,-139
Cc1ccc(C(=O)Nc2ncccc2S(=O)(=O)c2ccccc2)cc1,-153.6
O=C(CN1C(=O)c2ccccc2S1(=O)=O)c1ccccc1Cl,.
Cc1occc1C(=O)NNC(=S)Nc1ccccc1C(F)(F)F,-86
O=C(NNC(=O)C(c1ccccc1)c1ccccc1)c1ccccn1,.
O=C(O)c1ccc(-c2noc(-c3ccc(F)cc3)n2)cc1,-93.1
CC(=O)c1ccc(NC(=O)c2cc(C)nc3ccccc23)cc1,-101
O=C(/C=C/Nc1cccc(C(F)(F)F)c1)c1ccco1,-173.9
O=C1c2ccccc2C(=O)N1CCN1CCc2ccccc21,-97
Cn1c(=N)n(CC(=O)c2ccc(F)cc2)c2ccccc21,.
Cc1cccc(/C=C/c2nc3ccccc3c(=O)[nH]2)c1,-94
O=C(N/N=C/C(Br)=C/c1ccccc1)C(O)c1ccccc1 (stereo not given),-74
COc1ccc(NC(=O)c2ccccc2O)c(OC)c1,-205
Cc1ccsc1C(=O)NCCc1nnc2ccccn12,-77.9
CNC(C)C#Cc1ccc2oc3cc(C)c(C)cc3c(=O)c2c1 (stereo not given),-196
O=C(Nc1ccccc1)Nc1scc2c1c(=O)oc1ccccc12,-123
Cc1ccc(NCC(=O)N/N=C\C(Br)=C\c2ccccc2)cc1,-65
CCNC(=O)NC(=O)COc1ccccc1C#N,-89
CCCOc1ccc(C(=O)Nc2nc(C)c(Cc3ccc4c(c3)OCO4)s2)cc1,-68
Cc1ccc(NC(=O)c2snc3ccc(Cl)cc23)cc1C,-216
SMILES,aSyn UTR act
O=C(CN1CCN(Cc2ccccc2)CC1)N/N=C\C=C/c1ccco1,-71
CCOC(=O)c1sc(Nc2nc3c(OC)cccc3s2)nc1C,-164
Cc1ccc(C(=O)Nc2ccc3c(c2)OCCO3)c(Cl)c1,.
O=c1oc2ccccc2c2oc3cc(O)c(O)cc3c12,-83
COc1cc(O)sc1C=Nc1ccc(Cl)cc1,-92.1
CCc1ccc2nc(N3C(=O)C(O)=C(C(=O)c4ccco4)C3c3cccs3)sc2c1 (stereo not given),-102
c1ccc(OCc2nc(-c3cccs3)no2)cc1,-173
COc1ccc(NC(=O)c2ccccc2)c([N+](=O)[O-])c1,-144
CCOc1ccc(NC2=C(Cl)C(=O)N(C3CCCCC3)C2=O)cc1,-102.2
Cc1cc(-c2nc3cccnc3s2)ccc1NS(=O)(=O)c1cccs1,-167
NC(=Nc1ccccc1)NC(=O)c1nc(Cl)c(N)nc1N,-126
CCCNC(=O)COCc1cc(-c2ccc3c(c2)OCO3)on1,-66
Cc1cccc(NC(=S)NC(=O)c2ccc(-c3ccccc3)cc2)n1,-109
COc1ccc(C2=NOC(CN3C(=O)c4ccccc4S3(=O)=O)C2)cc1 (stereo not given),-175
Cc1ccc(NC(=O)c2cccc(S(C)(=O)=O)c2)cc1,-82.9
CCc1cccc(NC(=S)N2CCC(c3ccccc3)C2)c1 (stereo not given),-88
COc1cccc(/C(C)=N/NC(=O)c2ccc(N(C)C)cc2)c1,-101
Cc1nc2ccc3nc(NC(=O)c4ccco4)sc3c2s1,-152
Cc1cc(NC(=O)CSc2nc3ccsc3c(=O)n2Cc2ccccn2)n[nH]1,-79
O=C(NCCOc1ccccc1Cl)c1cc(F)c(F)cc1Cl,-123
O=C(CSc1nnc(-c2ccccc2)o1)N1CCCCC1,-74
O=C(NCCCn1ccnc1)c1cc2ccccc2oc1=O,-65.0
C/C(=N\NC(=O)CN1CCCCC1)c1cccc([N+](=O)[O-])c1,-93.1
COc1ccc(N(CC(=O)Nc2cc(Cl)ccc2OC)S(=O)(=O)c2c(C)noc2C)cc1,.
COc1ccc([N+](=O)[O-])cc1N/C(=N/S(=O)(=O)c1ccccc1)c1ccccc1,-70
SMILES,aSyn UTR act
COc1ccc(-c2c(C)c3ccc(OCC(C)=O)cc3oc2=O)cc1,-142
COc1cccc(COc2ccc3c(C)cc(=O)oc3c2)c1,-164
CC1(C)CCC(=O)N2CC[C@H]3C[C@H](OC(=O)Nc4ccc5c(c4)OCO5)C[C@@H]1[C@H]32,-105
CC1=NN(C(N)=S)C(=O)C1N=Nc1cccc(Cl)c1C (stereo not given),-184
Cc1nc2cc(-c3ccccc3)sc2c(=O)n1N,.
O=C(c1cc(-c2ccc(F)cc2)on1)N1CCOCC1,-110.6
CSc1nnc2c(n1)[nH]c1c(C)cccc12,-107
Cc1ccc(OCC(=O)Nc2ccc(F)cc2)cc1C,-74
Cc1cc(C(=O)Nc2cc(C(C)(C)C)on2)c(C)o1,-147
Nc1ccc(Oc2ccccc2-c2ccccc2)cc1,.
CCCNC(=O)c1oc2ccc3c(c2c1C)C=CC(C)(C)O3,-90
C/C(=N\NC(=O)c1ccccc1)c1ccc(C)c([N+](=O)[O-])c1,-109.0
Cc1ccc(NC(=O)CNC(=O)c2ccccc2F)cc1Cl,-69
CCOC(=O)c1c(NC(=S)N2CCN(C)CC2)sc2c1CCN(C(=O)OCC)C2,-63
